From PubChem BioAssay AID1159580 (chemical genetic matrix, 2015)
Hit rate of the full screen: of about 5,500 compounds, about 2,000 (36%) were called active. Roughly 18% stayed inconclusive and do not appear here. Cut-off read from the data, not from the text of the source: active = normalized growth mostly below about 0.91 (no sharp cut-off); inconclusive = no clear call, values can overlap the other calls; inactive = mostly above about 0.92. Some of the results follow.

Assay: chemical genetic growth profiling, strain panel (AID 1159580);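 note: tested at 20 µM; growth read once vehicle control cultures reached saturation at 30 °C; 1 = growth at the plate median or of vehicle wells; lower values mean less growth of the strain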
Settings: S. cerevisiae deletion strains, growth OD
[1] = locus YAL040C, strain CLN3, stronger effect = lower value
[2] = locus YDR363W, strain ESC2, stronger effect = lower value
[3] = locus YER002W, strain NOP16, stronger effect = lower value
[4] = locus YNL175C, strain NOP13, stronger effect = lower value
[5] = locus YNL197C, strain WHI3, stronger effect = lower value
[6] = locus YNL224C, strain SQS1, stronger effect = lower value
[7] = locus YOR083W, strain WHI5 (second series), stronger effect = lower value

Measured: normalized growth

O=c1cc(-c2ccc(O)c(O)c2)oc2cc(O)cc(O)c12
inactive: [1] 1.02 | locus YCL061C, strain MRC1 (second series), stronger effect = lower value 0.989 | locus YDR150W, strain NUM1, stronger effect = lower value 0.964 | [2] 1.02 | [3] 1.01 | locus YGR078C, strain PAC10, stronger effect = lower value 0.989 | locus YJR075W, strain HOC1, stronger effect = lower value 0.984 | locus YMR263W, strain SAP30, stronger effect = lower value 1 | [4] 1.01 | [5] 1.02 | [6] 1.03 | [7] 0.966 | locus YPL241C, strain CIN2, stronger effect = lower value 0.997

O=c1cc(-c2ccc(O)cc2)oc2cc(O)cc(O)c12
inactive: locus YAL021C, strain ccr4, stronger effect = lower value 0.995 | locus YAL026C, strain drs2, stronger effect = lower value 0.978 | locus YAL030W, strain snc1, stronger effect = lower value 0.99 | [1] 0.976 | locus YBL061C, strain skt5, stronger effect = lower value 1 | locus YBR009C, strain hhf1, stronger effect = lower value 1.01 | locus YBR023C, strain chs3, stronger effect = lower value 0.993 | locus YBR171W, strain sec66, stronger effect = lower value 0.997 | locus YBR231C, strain swc5, stronger effect = lower value 1 | locus YBR279W, strain paf1, stronger effect = lower value 0.994 | locus YCL011C, strain gbp2, stronger effect = lower value 0.999 | locus YCL016C, strain dcc1, stronger effect = lower value 0.998 | locus YCL061C, strain MRC1, stronger effect = lower value 1.01 | locus YCL069W, strain vba3, stronger effect = lower value 0.989 | locus YCR088W, strain abp1, stronger effect = lower value 0.987 | locus YDL005C, strain med2, stronger effect = lower value 0.995 | locus YDL040C, strain nat1, stronger effect = lower value 0.99 | locus YDR001C, strain nth1, stronger effect = lower value 0.981 | locus YDR069C, strain doa4, stronger effect = lower value 0.966 | locus YDR137W, strain rgp1, stronger effect = lower value 1.04 | locus YDR159W, strain sac3, stronger effect = lower value 0.975 | locus YDR195W, strain ref2 0.955 | locus YDR297W, strain sur2, stronger effect = lower value 0.993 | locus YDR334W, strain swr1, stronger effect = lower value 0.98 | locus YDR335W, strain msn5, stronger effect = lower value 0.996 | [2] 0.998 | locus YDR392W, strain spt3, stronger effect = lower value 0.922 | locus YEL003W, strain gim4, stronger effect = lower value 0.997 | locus YEL037C, strain rad23, stronger effect = lower value 0.981 | locus YEL061C, strain CIN8 (second series), stronger effect = lower value 0.985 | [3] 0.987 | locus YER015W, strain faa2, stronger effect = lower value 0.986 | locus YER016W, strain bim1, stronger effect = lower value 0.98 | locus YER111C, strain swi4, stronger effect = lower value 0.989 | locus YER155C, strain BEM2 (second series), stronger effect = lower value 0.975 | locus YFR010W, strain ubp6, stronger effect = lower value 0.966 | locus YGL167C, strain pmr1, stronger effect = lower value 0.974 | locus YGL173C, strain kem1, stronger effect = lower value 1 | locus YGL227W, strain vid30, stronger effect = lower value 0.989 | locus YGL240W, strain doc1, stronger effect = lower value 1 | locus YGL253W, strain hxk2, stronger effect = lower value 0.973 | locus YGR229C, strain SMI1, stronger effect = lower value 1.01 | locus YHR013C, strain ard1, stronger effect = lower value 1.01 | locus YHR027C, strain rpn1, stronger effect = lower value 0.997 | locus YHR030C, strain SLT2, stronger effect = lower value 1.02 | locus YHR079C, strain IRE1, stronger effect = lower value 0.996 | locus YHR142W, strain chs7, stronger effect = lower value 0.98 | locus YJL092W, strain hpr5, stronger effect = lower value 0.988 | locus YJL095W, strain BCK1 (second series), stronger effect = lower value 0.996 | locus YJL095W, strain BCK1, stronger effect = lower value 1.02 | locus YJL115W, strain asf1, stronger effect = lower value 0.978 | locus YJL129C, strain trk1, stronger effect = lower value 0.995 | locus YJL154C, strain vps35, stronger effect = lower value 0.977 | locus YJL164C, strain tpk1, stronger effect = lower value 1.03 | locus YJL166W, strain qcr8, stronger effect = lower value 1.01 | locus YJL187C, strain SWE1, stronger effect = lower value 0.998 | locus YJR066W, strain TOR1, stronger effect = lower value 0.954 | locus YKL160W, strain elf1, stronger effect = lower value 1.01 | locus YKR026C, strain gcn3, stronger effect = lower value 0.972 | locus YKR091W, strain srl3, stronger effect = lower value 0.985 | locus YLL001W, strain dnm1, stronger effect = lower value 1.03 | locus YLL026W, stronger effect = lower value 0.993 | locus YLL041C, strain sdh2, stronger effect = lower value 0.997 | locus YLR027C, strain aat2, stronger effect = lower value 0.998 | locus YLR113W, strain HOG1, stronger effect = lower value 0.95 | locus YLR221C, strain rsa3, stronger effect = lower value 0.992 | locus YLR258W, strain gsy2, stronger effect = lower value 1 | locus YLR262C, strain YPT6 (second series), stronger effect = lower value 1.05 | locus YLR320W, strain mms22, stronger effect = lower value 1.01 | locus YLR342W, strain FKS1, stronger effect = lower value 0.993 | locus YLR357W, strain rsc2, stronger effect = lower value 0.918 | locus YLR370C, strain arc18, stronger effect = lower value 0.981 | locus YLR384C, strain iki3, stronger effect = lower value 0.98 | locus YML120C, strain ndi1, stronger effect = lower value 0.984 | locus YMR058W, strain fet3, stronger effect = lower value 0.97 | locus YMR125W, strain sto1, stronger effect = lower value 0.973 | locus YMR129W, stronger effect = lower value 0.989 | locus YMR205C, strain PFK2, stronger effect = lower value 1.03 | locus YMR231W, strain pep5, stronger effect = lower value 0.996 | locus YNL071W, strain lat1, stronger effect = lower value 0.993 | [4] 1.01 | locus YNL183C, strain NPR1, stronger effect = lower value 0.943 | [5] 0.981 | locus YNL209W, strain ssb2, stronger effect = lower value 0.998 | [6] 0.982 | locus YNL248C, strain rpa49, stronger effect = lower value 0.989 | locus YNL322C, strain KRE1 (second series), stronger effect = lower value 0.977 | locus YNR049C, strain mso1, stronger effect = lower value 0.989 | locus YOR001W, strain rrp6, stronger effect = lower value 1 | locus YOR070C, strain gyp1, stronger effect = lower value 1 | locus YOR080W, strain dia2, stronger effect = lower value 0.986 | [7] 0.954 | locus YOR083W, strain WHI5, stronger effect = lower value 1.02 | locus YOR106W, strain vam3, stronger effect = lower value 0.999 | locus YOR231W, strain MKK1, stronger effect = lower value 1.02 | locus YOR265W, strain rbl2, stronger effect = lower value 0.998 | locus YOR270C, strain vph1, stronger effect = lower value 0.988 | locus YOR290C, strain snf2, stronger effect = lower value 0.96 | locus YPL051W, strain arl3, stronger effect = lower value 0.999 | locus YPL078C, strain atp4, stronger effect = lower value 1 | locus YPL106C, strain sse1, stronger effect = lower value 0.955 | locus YPL240C, strain hsp82, stronger effect = lower value 0.995 | locus YPL256C, strain CLN2, stronger effect = lower value 1.01
